In PubChem BioAssay (NCATS):
Records with an inconclusive call do not appear. Active and inactive are the calls of the source. Unless noted, calls follow the shape of the dose curve; as a rule, active = well fitted curve in either direction with a large enough effect (not every such curve was filed as active); inconclusive = small, poorly fitted or top-dose-only effect, or another doubt; inactive = flat fitted curve, though single readings scatter.

Key:
[1] = molecular target: Lysosomal acid glucosylceramidase (Homo sapiens) (UniProt P04062); test: Glucocerebrosidase-p2 (AID 348; in the data active = potency below about 10 µM; also: potency is read from the fitted curve at half-maximal effect); settings: purified GBA, blue fluorogenic substrate, 40 min
Summary of the method: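 Normal human glucocerebrosidase (0.2 nM) with blue fluorogenic substrate (80 uM final) in citrate/phosphate pH 5.9 with 10mM sodium taurocholate, 0.01% tween-20; 40 min RT, NaOH/glycine stop; fluorescence Ex 365/Em 440; AC50 from a titration from 0.6 nM upwards.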

[2] = AP1 Signaling Pathway (AID 357); settings: ME-180 AP-1-bla reporter, EGF-induced, beta-lactamase ratio, 5 h; at 7.69 µM (top of the series) unless noted;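 also: ME-180 reporter cells stimulated with EGF at its EC50 level; % is scaled to controls: 0 for no effect and ±100 for the full control effect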
Summary of the method: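 Modulation of EGF-driven AP-1 transcription was assessed with a beta-lactamase reporter in ME-180 cells. Compound and EC50 EGF were co-incubated 5 hours at 37 °C before 2.5-hour CCF4 loading at room temperature and dual-emission reading.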

[3] = NFAT Signaling Pathway (AID 444); settings: Jurkat NFAT-bla M1, carbachol, beta-lactamase ratio, 5 h; at 7.69 µM (top of the series) unless noted;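 also: carbachol stimulus at about its EC50 of 1 µM final; % is scaled to controls: 0 for no effect and ±100 for the full control effect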
Summary of the method: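 Jurkat cells with NFAT-driven β-lactamase reporter and co-expressed M1 receptor, stimulated with carbachol (final 1 uM, ~EC50), compound titration, 5 h at 37 °C. CCF4 loaded 1 h at RT; 460/530 nm ratio gave %activity and AC50.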

[4] = Stat Signaling Pathway (AID 446); settings: ME-180 SIE beta-lactamase reporter, IL-6 stimulated, 5 h; at 7.69 µM (top of the series) unless noted;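 also: ME-180 cervical cancer cells given 40 pM IL-6 alongside compound; SIE-controlled beta-lactamase reporter measured as 460/530 nm FRET emission ratio; % is scaled to controls: 0 for no effect and ±100 for the full control effect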
Summary of the method: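 Compound effects on IL-6-induced STAT reporter activity were measured in ME-180 cells. After overnight culture, cells were co-treated with 40 pM IL-6 for 5 hrs before beta-lactamase substrate loading at room temperature.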

[5] = molecular target: Glucocorticoid receptor (Homo sapiens) (UniProt P04150); test: GR-GFP Redistribution (AID 450;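 active = compounds whose dose series gives a full or clear partial fitted curve of increased nuclear translocation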; also: potency is read from the fitted curve at half-maximal effect); settings: U2OS GR-GFP nuclear translocation, laser cytometry, 2 h
[6] = molecular target: Glucocorticoid receptor (Homo sapiens) (UniProt P04150); test: GR-EFC Redistribution (AID 451; calls by dose curve; also: potency is read from the fitted curve at half-maximal effect); settings: CHO-K1 GR-EFC translocation, beta-gal luminescence, 2 h
Summary of the method: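 CHO-K1 cells expressing nuclear EA and GR-ED fragments of b-gal; compounds titrated up to 46 uM final, 2 h at 37 C. GR nuclear translocation read as complemented b-gal luminescence after 1 h RT detection.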

[7] = molecular target: Mitogen-activated protein kinase 10 (Mus musculus) (UniProt Q61831); test: JNK3 AlphaScreen Assay (AID 530); settings: JNK3 lysate, c-Jun phosphorylation; series mostly up to 57.1 µM;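 also: kinase came from lysate of stimulated human HepG2 cells; signal reports phosphorylation of biotinylated GST-cJun 1-79 at Ser73 with 10 µM ATP; % is scaled to controls: 0 for no effect and ±100 for the full control effect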
Summary of the method: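 HepG2 lysate (IL-1b/TNFa pre-activated) + biotin-GST-cJun 1-79 + anti-pSer73 cJun; cpd titration, 15 min RT; ATP 10 uM start; Tris pH 7.6, MgCl2, DTT, vanadate; beads in EDTA buffer; AlphaScreen.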

[8] = molecular target: 3',5'-cyclic-AMP phosphodiesterase 4B (Homo sapiens) (UniProt Q07343); test: qHTS Assay for Inhibitors of PDE-IV (AID 607; active = well fitted activation curve with a large enough effect in the main read-out, with a control signal flat, not every such curve was filed as active; also: % of control where 0% means no effect); settings: HEK293 ACTOne CNG channel cells, membrane potential fluorescence; series mostly up to 22.9 µM
Summary of the method: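 ACTOne HEK293 cells carry a modified cAMP-gated CNG channel and express endogenous PDE4; plated 1000 cells/well, compounds up to 22.9 uM final. Membrane-potential dye fluorescence (ex 535/em 590) was read; parental cells received 10 uM forskolin + 100 uM RO 20-1724.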

[9] = qHTS Assay for Identification of Small Molecule Agonists for Hypoxia Response Element Signaling Pathway (AID 914; active = well fitted activation curve with a large enough effect in the signal ratio, with a control signal flat, not every such curve was filed as active; the % refers to the signal ratio; also: potency is read from the fitted curve at half-maximal effect; as to activation: % of control where 0% means no effect); settings: ME-180 (cervical carcinoma) HRE-bla reporter, beta-lactamase ratio, CoCl2, 17 h; activation: active compounds read high
Summary of the method: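 Reporter activity (beta-lactamase, CCF4 460nm/530nm ratio) in HRE-bla ME-180 cells is recorded after 17 h compound exposure with EC50 CoCl2 at 37 degrees Celsius. AC50 values come from titration data.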

[10] = Primary qHTS for small molecule stabilizers of the endoplasmic reticulum resident proteome: Secreted ER Calcium Modulated Protein (SERCaMP) assay (AID 1508630; active = well fitted curve in the direction sought with a large enough effect; an effect the other way counts as inactive or inconclusive; also: % is scaled to controls: 0 for no effect and ±100 for the full control effect); settings: SH-SY5Y GLuc-SERCaMP (Gaussia luciferase released on ER calcium loss) secretion, thapsigargin, luminescence; series mostly up to 38.4 µM
Summary of the method: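 The SH-SY5Y reporter protocol was run at 3 concentrations up to 38.3 uM (primary) or 11 concentrations (follow-up): 16 h compound, 100 nM thapsigargin for 4 h, then extracellular luciferase luminescence.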

[11] = molecular target: Cytochrome P450 3A4 (Homo sapiens) (UniProt P08684); test: qHTS Assay for Activators of Cytochrome P450 3A4 (AID 885; active = well fitted curve in the direction sought with a large enough effect; an effect the other way counts as inactive or inconclusive; also: nearly all actives have a fitted effect of over 65% in size); settings: recombinant CYP3A4, Luciferin-PPXE luminescence, 60 min; series mostly up to 57.1 µM
Summary of the method: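 CYP3A4 activity: Luciferin-PPXE O-dealkylation, 25uM substrate, 200mM KPO4, RT throughout. Read-out is luciferase luminescence; higher values reflect activation.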

[12] = molecular target: Cytochrome P450 1A2 (Homo sapiens) (UniProt P05177); test: p450-cyp1a2 (AID 410; calls by dose curve; also: potency is read from the fitted curve at half-maximal effect;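 as to activity change, negative = inhibition: -100% = full effect of reference inhibitor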); settings: recombinant CYP1A2, luciferin-ME demethylation, luminescence; series mostly up to 57 µM
Summary of the method: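 Read-out is luminescence from luciferin produced by CYP1A2 demethylation of Luciferin-ME (100uM, at Km). Detection reagent stopped the 60 min NADPH-dependent reaction; signals were normalized to 57 uM furafylline.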

[13] = molecular target: Cytochrome P450 2C9 (Homo sapiens) (UniProt P11712); test: qHTS Assay for Inhibitors and Substrates of Cytochrome P450 2C9 (AID 883; active = well fitted curve in the direction sought with a large enough effect; an effect the other way counts as inactive or inconclusive; also: % is scaled to controls: 0 for no effect and ±100 for the full control effect; nearly all actives have a fitted effect of over 60% in size); settings: recombinant CYP2C9, luciferin-H luminescence, 60 min; series mostly up to 57.1 µM
Summary of the method: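 10nM CYP2C9 + 100uM Luciferin-H (=KM), 25mM KPO4; cpd 10 min 37C; NADPH regen, 60 min 37C; stop/detect with P450 Glo-Buffer 20 min; luminescence. Norm. to 57uM sulphaphenazole as full inhibition.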

[14] = molecular target: Cytochrome P450 3A4 (Homo sapiens) (UniProt P08684); test: qHTS Assay for Inhibitors and Substrates of Cytochrome P450 3A4 (AID 884; active = well fitted curve in the direction sought with a large enough effect; an effect the other way counts as inactive or inconclusive; also: % is scaled to controls: 0 for no effect and ±100 for the full control effect; nearly all actives have a fitted effect of over 50% in size); settings: recombinant CYP3A4, Luciferin-PPXE luminescence; series mostly up to 57.1 µM
Summary of the method: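 Luminescent readout of luciferin produced by CYP3A4 (20 nM) dealkylation of Luciferin-PPXE, 25 uM (its KM). NADPH-driven reaction ran 60 min at RT after 10 min compound preincubation; data scaled to 57 uM ketoconazole as 100% inhibition.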

Sequence of Cytochrome P450 3A4 (Homo sapiens) (P08684 whole entry, looked up): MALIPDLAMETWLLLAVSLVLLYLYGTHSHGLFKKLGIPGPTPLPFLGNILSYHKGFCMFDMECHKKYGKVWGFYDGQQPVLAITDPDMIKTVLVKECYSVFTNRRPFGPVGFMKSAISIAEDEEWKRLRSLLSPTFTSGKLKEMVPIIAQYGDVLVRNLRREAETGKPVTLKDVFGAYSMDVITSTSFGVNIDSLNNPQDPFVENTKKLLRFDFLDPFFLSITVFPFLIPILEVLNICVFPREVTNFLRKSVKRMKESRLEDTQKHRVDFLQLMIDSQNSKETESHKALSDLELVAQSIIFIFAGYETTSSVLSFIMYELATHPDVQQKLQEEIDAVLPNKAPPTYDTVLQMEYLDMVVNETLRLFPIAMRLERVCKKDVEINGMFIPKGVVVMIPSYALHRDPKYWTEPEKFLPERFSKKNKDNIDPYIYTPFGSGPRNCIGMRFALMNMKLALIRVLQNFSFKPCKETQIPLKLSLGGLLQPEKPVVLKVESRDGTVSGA
Sequence of Glucocorticoid receptor (Homo sapiens) (P04150 whole entry, looked up, the tested form may be a part): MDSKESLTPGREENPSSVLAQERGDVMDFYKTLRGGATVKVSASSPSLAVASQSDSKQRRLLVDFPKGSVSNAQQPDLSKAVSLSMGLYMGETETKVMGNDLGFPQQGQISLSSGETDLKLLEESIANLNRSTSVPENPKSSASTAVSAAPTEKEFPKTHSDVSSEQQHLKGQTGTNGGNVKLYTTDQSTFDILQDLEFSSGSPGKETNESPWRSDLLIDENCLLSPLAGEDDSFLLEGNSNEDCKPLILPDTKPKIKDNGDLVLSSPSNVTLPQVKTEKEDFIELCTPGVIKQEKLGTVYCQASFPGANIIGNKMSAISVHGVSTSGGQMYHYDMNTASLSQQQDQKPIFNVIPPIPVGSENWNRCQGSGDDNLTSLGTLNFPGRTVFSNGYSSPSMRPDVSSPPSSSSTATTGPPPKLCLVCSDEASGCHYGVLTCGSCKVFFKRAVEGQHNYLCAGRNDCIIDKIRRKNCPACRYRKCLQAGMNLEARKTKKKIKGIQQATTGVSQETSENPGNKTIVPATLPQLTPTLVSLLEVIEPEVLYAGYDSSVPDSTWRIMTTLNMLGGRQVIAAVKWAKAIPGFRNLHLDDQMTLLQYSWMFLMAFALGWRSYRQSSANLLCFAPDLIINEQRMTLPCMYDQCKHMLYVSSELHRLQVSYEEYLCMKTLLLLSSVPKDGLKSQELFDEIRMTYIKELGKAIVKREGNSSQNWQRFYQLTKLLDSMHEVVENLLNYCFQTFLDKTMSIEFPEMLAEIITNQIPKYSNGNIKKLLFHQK
Sequence of 3',5'-cyclic-AMP phosphodiesterase 4B (Homo sapiens) (Q07343 whole entry, looked up): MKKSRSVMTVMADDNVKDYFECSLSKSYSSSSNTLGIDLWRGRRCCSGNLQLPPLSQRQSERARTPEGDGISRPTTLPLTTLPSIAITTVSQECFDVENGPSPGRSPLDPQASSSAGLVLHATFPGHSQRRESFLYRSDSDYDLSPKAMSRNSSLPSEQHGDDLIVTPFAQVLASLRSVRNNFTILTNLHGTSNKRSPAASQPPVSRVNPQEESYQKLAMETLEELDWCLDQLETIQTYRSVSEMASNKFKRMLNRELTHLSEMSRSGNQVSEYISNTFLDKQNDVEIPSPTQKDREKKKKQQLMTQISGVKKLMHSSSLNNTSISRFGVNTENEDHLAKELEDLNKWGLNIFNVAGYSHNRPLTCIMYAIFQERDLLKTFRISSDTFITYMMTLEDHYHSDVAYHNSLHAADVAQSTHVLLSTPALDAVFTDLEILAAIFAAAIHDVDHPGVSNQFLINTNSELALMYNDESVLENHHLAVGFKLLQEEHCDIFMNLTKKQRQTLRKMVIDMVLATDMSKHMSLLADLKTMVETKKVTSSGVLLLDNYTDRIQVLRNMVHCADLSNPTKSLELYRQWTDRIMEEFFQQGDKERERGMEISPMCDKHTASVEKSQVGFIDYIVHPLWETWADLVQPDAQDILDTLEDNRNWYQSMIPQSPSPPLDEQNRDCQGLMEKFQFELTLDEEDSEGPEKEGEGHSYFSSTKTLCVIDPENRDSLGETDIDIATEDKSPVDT
Sequence of Lysosomal acid glucosylceramidase (Homo sapiens) (P04062 whole entry, looked up): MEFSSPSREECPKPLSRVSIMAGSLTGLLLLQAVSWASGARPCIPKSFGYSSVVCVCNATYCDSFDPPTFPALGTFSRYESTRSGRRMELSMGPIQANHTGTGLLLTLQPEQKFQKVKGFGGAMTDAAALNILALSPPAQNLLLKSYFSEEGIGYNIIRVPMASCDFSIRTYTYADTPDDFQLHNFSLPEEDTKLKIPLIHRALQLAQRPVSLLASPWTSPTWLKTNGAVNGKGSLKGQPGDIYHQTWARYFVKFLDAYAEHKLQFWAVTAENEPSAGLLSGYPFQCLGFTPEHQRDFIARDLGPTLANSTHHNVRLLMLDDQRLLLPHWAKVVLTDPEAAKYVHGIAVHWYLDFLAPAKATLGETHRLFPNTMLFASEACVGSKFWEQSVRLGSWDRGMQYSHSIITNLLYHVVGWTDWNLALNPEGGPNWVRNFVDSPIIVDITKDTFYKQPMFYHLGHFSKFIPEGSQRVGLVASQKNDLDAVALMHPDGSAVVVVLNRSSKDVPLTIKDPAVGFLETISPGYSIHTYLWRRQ
Sequence of Cytochrome P450 1A2 (Homo sapiens) (P05177 whole entry, looked up): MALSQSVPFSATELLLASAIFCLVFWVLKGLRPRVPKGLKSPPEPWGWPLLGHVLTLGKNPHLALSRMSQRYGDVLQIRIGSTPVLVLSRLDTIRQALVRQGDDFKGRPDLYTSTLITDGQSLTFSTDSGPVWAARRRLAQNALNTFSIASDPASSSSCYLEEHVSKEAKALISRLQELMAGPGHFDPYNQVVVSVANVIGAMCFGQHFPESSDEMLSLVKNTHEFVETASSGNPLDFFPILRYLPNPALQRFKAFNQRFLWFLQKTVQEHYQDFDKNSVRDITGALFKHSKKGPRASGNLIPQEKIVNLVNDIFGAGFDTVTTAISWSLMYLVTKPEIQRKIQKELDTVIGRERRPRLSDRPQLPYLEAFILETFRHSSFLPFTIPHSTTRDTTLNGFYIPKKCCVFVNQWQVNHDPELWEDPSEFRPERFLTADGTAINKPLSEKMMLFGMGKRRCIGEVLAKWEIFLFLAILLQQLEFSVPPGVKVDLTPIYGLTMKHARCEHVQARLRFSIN
Sequence of Cytochrome P450 2C9 (Homo sapiens) (P11712 whole entry, looked up): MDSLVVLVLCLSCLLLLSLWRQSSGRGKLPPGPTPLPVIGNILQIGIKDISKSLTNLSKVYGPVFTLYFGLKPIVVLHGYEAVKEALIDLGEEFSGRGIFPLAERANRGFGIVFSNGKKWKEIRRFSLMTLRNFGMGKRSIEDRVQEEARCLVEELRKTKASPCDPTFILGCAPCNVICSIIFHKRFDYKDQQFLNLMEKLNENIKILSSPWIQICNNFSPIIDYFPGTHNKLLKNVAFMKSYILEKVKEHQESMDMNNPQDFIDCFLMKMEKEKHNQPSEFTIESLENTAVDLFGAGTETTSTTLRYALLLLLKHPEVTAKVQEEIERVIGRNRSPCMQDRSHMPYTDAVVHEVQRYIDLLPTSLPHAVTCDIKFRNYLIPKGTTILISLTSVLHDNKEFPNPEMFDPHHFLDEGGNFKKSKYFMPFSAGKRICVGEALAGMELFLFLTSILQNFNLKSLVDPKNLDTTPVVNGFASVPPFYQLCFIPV

COc1cccc(Cn2c(=O)c(-c3ccc(Cl)cc3)nc3cnc(N(C)C)nc32)c1
active: activity change, negative = inhibition [2] 122% [activator] | activity change, negative = inhibition [3] 154% [activator] | activity, negative = inhibition [4] 215% [activator] | Potency [9] 316 nM
inactive: Potency [1] > 11.4 µM | Potency [5] > 9.22 µM | Potency [6] > 46 µM | Potency [7] | Potency [8] | outcome [10]

Cn1c(=O)c(-c2cc(F)cc(F)c2)nc2cnc(Oc3cccc(Cl)c3)nc21
inactive: Potency [1] > 11.4 µM | activity change, negative = inhibition [2] -16% | activity change, negative = inhibition [3] -4.07% | activity, negative = inhibition [4] 7.63% | Potency [5] > 9.22 µM | Potency [6] > 46 µM | Potency [7] | Potency [8] | outcome [10]

O=c1c(-c2ccc(F)cc2)nc2cnc(Nc3ccccc3)nc2n1C1CC1
inactive: Potency [1] > 11.4 µM | activity change, negative = inhibition [2] -14% | activity change, negative = inhibition [3] -2.3% | activity, negative = inhibition [4] -3.65% | Potency [5] > 9.22 µM | Potency [6] > 46 µM | Potency [7] | Potency [8] | outcome [10]

COc1ccccc1CCn1c(=O)c(C)nc2cncnc21
inactive: Potency [1] > 11.4 µM | activity change, negative = inhibition [2] -13.2% | activity change, negative = inhibition [3] 6.15% | activity, negative = inhibition [4] -13.1% | Potency [5] > 9.22 µM | Potency [6] > 46 µM | Potency [7] | Potency [8] | outcome [10]

O=c1c(-c2cccc(F)c2)nc2cncnc2n1Cc1ccccc1
inactive: Potency [1] > 11.4 µM | activity change, negative = inhibition [2] -7.86% | activity change, negative = inhibition [3] -7.28% | activity, negative = inhibition [4] -8.08% | Potency [5] > 9.22 µM | Potency [6] > 46 µM | Potency [11] | outcome [10]

COCCn1c(=O)c(-c2ccc(Cl)cc2)nc2cnc(Oc3ccc(OC)cc3)nc21
inactive: Potency [1] > 11.4 µM | activity change, negative = inhibition [2] -18.1% | activity change, negative = inhibition [3] -1.47% | activity, negative = inhibition [4] -2.62% | Potency [5] > 9.22 µM | Potency [6] > 46 µM | Potency [7] | Potency [8] | outcome [10]

O=c1c(-c2ccc(F)c(F)c2)nc2cncnc2n1Cc1ccc(F)cc1
inactive: Potency [1] > 11.4 µM | activity change, negative = inhibition [2] 2.91% | activity change, negative = inhibition [3] -2.88% | activity, negative = inhibition [4] 1.58% | Potency [5] > 9.22 µM | Potency [6] > 46 µM | Potency [7] | Potency [8] | outcome [10]

COCCn1c(=O)c(-c2ccc(F)cc2)nc2cnc(Oc3cccc(Cl)c3)nc21
inactive: Potency [1] > 11.4 µM | activity change, negative = inhibition [2] 1.58% | activity change, negative = inhibition [3] -15.6% | activity, negative = inhibition [4] -8.51% | Potency [5] > 9.22 µM | Potency [6] > 46 µM | Potency [7] | Potency [8] | outcome [10]

COc1cccc(Cn2c(=O)cnc3cnc(N4CCOCC4)nc32)c1
inactive: Potency [1] > 11.4 µM | activity change, negative = inhibition [2] -21.3% | activity change, negative = inhibition [3] -0.938% | activity, negative = inhibition [4] -11% | Potency [5] > 9.22 µM | Potency [6] > 46 µM | Potency [7] | outcome [10]

Cn1c(=O)c(-c2cccs2)nc2cnc(Oc3ccccc3)nc21
inactive: Potency [1] > 11.4 µM | activity change, negative = inhibition [2] 12.2% | Potency [6] > 46 µM | Potency [8] | outcome [10]
active: Potency [12] 7.94 µM | Potency [9] 3160 nM

O=c1c(-c2ccc(Cl)cc2)nc2cncnc2n1Cc1ccccc1
inactive: Potency [1] > 11.4 µM | activity change, negative = inhibition [2] -10.4% | activity change, negative = inhibition [3] -17% | activity, negative = inhibition [4] -3.39% | Potency [5] > 9.22 µM | Potency [6] > 46 µM | Potency [7] | Potency [8] | Potency [11] | activation [9] -4.75% | outcome [10]

O=C(Nc1ccccc1)N1CC2(CCN(C(=O)c3cc(C(F)(F)F)cc(C(F)(F)F)c3)CC2)C1
inactive: Potency [1] > 11.4 µM | activity change, negative = inhibition [2] 12.7% | Potency [12] | Potency [7] | Potency [8] | Potency [13] | outcome [10]

COc1ncc2nc(C)c(=O)n(Cc3cccs3)c2n1
inactive: Potency [1] > 11.4 µM | activity change, negative = inhibition [2] -2.91% | activity change, negative = inhibition [3] -7.05% | activity, negative = inhibition [4] -7.75% | Potency [5] > 9.22 µM | Potency [6] > 46 µM | Potency [7] | Potency [8] | outcome [10]

COCC(=O)N1CCC2(CC1)CCN(c1ccc(-c3ccccc3)cc1)CC2
inactive: Potency [1] > 11.4 µM | activity change, negative = inhibition [2] -8.62% | activity change, negative = inhibition [3] 2.65% | activity, negative = inhibition [4] -21.1% | Potency [6] > 46 µM | Potency [7] | Potency [8] | Potency [14] | outcome [10]

O=C(c1ccncc1)N1CCC[C@@]2(CCN(Cc3ccccc3)C2)C1
inactive: Potency [1] > 11.4 µM | activity change, negative = inhibition [2] 1% | activity change, negative = inhibition [3] -11.7% | activity, negative = inhibition [4] 7.78% | Potency [6] > 46 µM | Potency [7] | Potency [8] | Potency [11] | outcome [10]
